In paper PMC5540273 (PLoS ONE, 2017):

Assays:
Settings in all cases: concentration: 1 μM, replicates: in singlicate; n = 1
STK36 = system: STK36
STK39 = system: STK39
SYK = system: SYK
SgK110 = system: SgK110
TAK1 = system: T1, TAK1
T1 construct: gene MAP3K7

TAOK1 = system: TAOK1
TAOK2 = system: TAOK2
TAOK3 = system: TAOK3
TBK1 = system: TBK1
TEC = system: TEC
TESK1 = system: TESK1
TGFBR1 = system: TGFBR1
TGFBR2 = system: TGFBR2
TIE1 = system: TIE1
TIE2 = system: T2, TIE2
T2 construct: gene TEK

TLK1 = system: TLK1
TLK2 = system: TLK2
TNIK = system: TNIK
TNK1 = system: TNK1
TNK2 = system: TNK2
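Also: KINOMEscan kinase panel screen.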

Compound	%Inh (STK36)	%Inh (STK39)	%Inh (SYK)	%Inh (SgK110)	%Inh (TAK1)	%Inh (TAOK1)	%Inh (TAOK2)	%Inh (TAOK3)	%Inh (TBK1)	%Inh (TEC)	%Inh (TESK1)	%Inh (TGFBR1)	%Inh (TGFBR2)	%Inh (TIE1)	%Inh (TIE2)	%Inh (TLK1)	%Inh (TLK2)	%Inh (TNIK)	%Inh (TNK1)	%Inh (TNK2)
O=C(O)C(F)(F)F.O=C(O)C(F)(F)F.O=c1[nH]ccc2nc(N[C@@H]3CCCNC3)nc(Nc3ccc(S(=O)(=O)N4CCOCC4)cc3)c12 [GSK2177277]	26%	90.6%	93.1%	95%	99.9%	99.8%	82%	99.5%	90%	38%	0%	32%	0%	66%	0%	94.3%	98.2%	99.5%	73%	26%
c1ccc(Oc2ccc(Nc3ccnc4cc(-c5ccc(CNCCN6CCOCC6)o5)ccc34)cc2)nc1 [GW567145]	0%	1%	14%	0%	0%	0%	0%	0%	1%	39%	3%	0%	0%	0%	0%	0%	0%	30%	27%	37%
COc1cccc(NC(=O)NC2CCN(c3ccnc(Nc4cc(OC)c(OC)c(OC)c4)n3)C2)c1 (stereo not drawn) [GSK1379763]	0%	0%	28%	0%	0%	0%	0%	0%	38%	5%	1%	4%	0%	28%	0%	10%	0%	0%	0%	9%
CCc1ccc(-c2ccc3c(c2)-c2c(cnn2C)S(=O)(=O)N3C)cc1	0%	0%	0%	0%	4%	0%	0%	0%	8%	0%	3%	0%	2%	33%	0%	0%	0%	8%	0%	0%
CC(=O)N1CCN(c2ccc(Nc3nccc(-c4sc(C(C)C)nc4-c4cccc(NS(=O)(=O)c5cccc(Cl)c5)c4)n3)cn2)CC1 [GSK1660437]	99.8%	19%	61%	0%	41%	0%	0%	3%	2%	21%	66%	76%	79%	76%	96.8%	0%	0%	10%	95.6%	28%
FC(F)(F)c1ccc(/C=C/c2cncnc2Nc2ccc3[nH]c(Cc4ccccc4)nc3c2)cc1 [GW709199]	0%	0%	10%	9%	0%	0%	0%	0%	36%	14%	2%	28%	0%	0%	15%	0%	0%	0%	0%	0%
COc1ccc(Nc2nccc(NCCNC(=O)c3cc4ccccc4s3)n2)cc1 [GSK1379896]	0%	3%	2%	24%	0%	0%	0%	0%	2%	0%	0%	0%	0%	0%	0%	0%	0%	0%	0%	4%
Cn1cc(-c2ccc3c(c2)CCN3C(=O)Cc2cccc(F)c2)c2c(N)ncnc21 [GSK2603358]	0%	12%	18%	0%	30%	0%	0%	0%	19%	8%	39%	0%	0%	89%	48%	0%	0%	0%	0%	3%
COc1ccc(Nc2nccc(N3CCC(NC(=O)Nc4cccc(OC)c4)C3)n2)cc1 (stereo not drawn) [GSK1379742]	0%	5%	25%	0%	0%	0%	0%	0%	6%	1%	36%	0%	9%	0%	0%	0%	0%	0%	0%	12%
Cc1ccc(F)c(C(=O)Nc2cccc(-c3nn4ccccc4c3-c3ccnc(Nc4cccc(F)c4)n3)c2)c1F [GSK361061]	99.1%	18%	45%	0%	0%	33%	18%	41%	29%	75%	28%	43%	21%	55%	27%	8%	0%	29%	88%	43%
COc1ccc(-c2coc3ccc(-c4nnc(SCc5ccc(OC)c(C(F)(F)F)c5)o4)cc23)cc1	29%	0%	0%	4%	0%	0%	0%	0%	11%	18%	0%	6%	25%	0%	0%	17%	0%	3%	9%	8%
CCS(=O)(=O)c1ccc(OC)c(Nc2nccc(-c3c(-c4cccc(NC(=O)c5c(F)cccc5F)c4)nn4ncccc34)n2)c1 [GSK326180]	99.7%	16%	4%	0%	0%	0%	0%	0%	21%	4%	2%	22%	0%	47%	37%	3%	0%	0%	85%	48%
CNC(=O)c1ccccc1Nc1nc(Nc2ccc(N3CCOCC3)cc2)ncc1Cl.Cl [GSK1576028]	85%	54%	87%	90.5%	96.1%	98.8%	83%	94.2%	93.1%	99%	26%	93%	0%	100%	97.9%	52%	57%	76%	100%	98.2%
COC(=O)Nc1nc2cc(Oc3ccc(NC(=O)Nc4cc(C(F)(F)F)ccc4F)cn3)ccc2[nH]1.Cl.Cl [GW681170]	0%	3%	16%	0%	79%	0%	0%	0%	19%	0%	10%	0%	0%	93.1%	98.6%	11%	0%	0%	0%	0%
C[C@@H](Oc1cc(-n2cnc3cc(-c4ccnc(NCCS(C)(=O)=O)c4)ccc32)sc1C(N)=O)c1ccccc1Cl [GSK907232]	0%	13%	80%	0%	0%	0%	0%	0%	5%	4%	28%	5%	0%	78%	56%	0%	0%	36%	17%	33%
Cc1ccc(C)c(NC(=O)NC2CCN(c3ccnc(Nc4ccc(F)cc4)n3)C2)c1 (stereo not drawn) [GSK1379720]	5%	10%	16%	11%	0%	0%	0%	0%	0%	2%	28%	12%	0%	0%	0%	0%	0%	0%	0%	21%
CN1CCN(Cc2cccc(-c3ccc4c(Nc5ccc(Oc6ccccc6)cc5)ccnc4c3)c2)CC1 [GW578342]	0%	6%	0%	6%	13%	0%	0%	0%	16%	70%	2%	0%	0%	10%	0%	78%	0%	98.8%	70%	7%
CN(c1ccc(NC(=O)Nc2cc(C(F)(F)F)ccc2F)cc1)c1ccnc(Nc2ccc(S(N)(=O)=O)cc2)n1 [GW809893]	0%	0%	91.9%	0%	60%	53%	86%	79%	29%	0%	75%	0%	6%	94.3%	99.6%	0%	0%	81%	54%	0%
